Several values for one entry are separate records, joined by “and”; a condition that tells them apart may be missing. Equal entries are not always repeated. Results filed as inconclusive are left out. Activity calls are given as the source filed them. Calls come from the whole dose curve; as a rule, active = well fitted inhibition curve with a large enough effect; inconclusive = small, poorly fitted or top-dose-only effect, or effect the other way; inactive = flat fitted curve, though single readings scatter.
Biological target: Lysosomal acid glucosylceramidase (Homo sapiens) (UniProt P04062)
Assay: qHTS Assay for Inhibitors and Activators of N370S glucocerebrosidase as a Potential Chaperone Treatment of Gaucher Disease: Purified Non-mutant Glucocerebrosidase
Conditions: purified wildtype GC, 4MU-beta-glucoside fluorescence, 40 min; series mostly up to 76.9 µM
Description: NIH Chemical Genomics Center [NCGC] NIH Molecular Libraries Probe Production Centers Network [MLPCN] MLPCN Grant: MH086442-01 Assay Submitter (PI): Wei Zheng Glucocerebrosidase (GC) catalyzes the hydrolysis of beta-glucocerebroside to glucose and ceramide in lysosomes. Mutations in the glucocerebrosidase gene result in Gaucher disease, an autosomal recessive lysosomal storage disorder. Many of the mutations encountered in patients with Gaucher disease are missense alterations that may cause misfolding, decreased stability and/or mistrafficking of this lysosomal protein. […] These inhibitors include iminosugar analogs and three non-iminosugar inhibitors identified from a previous HTS of 62,000 compounds with the wild type recombinant enzyme. However, the enhancement of enzyme activity by the chaperone action of an enzyme inhibitor must be balanced against the direct inhibition of the enzyme. An enzyme activator could also function as a chaperone by binding to the enzyme and helping to correct its misfolding and mistrafficking. While activators for GC have not yet been identified, they may have better therapeutic potential than inhibitors. Therefore the discovery and development of chemical activators may provide a new strategy for the chaperone therapy. We have optimized a new assay using N370S mutant GC derived from the spleen of a Gaucher patient. […] In addition, the MLPCN compound library has expanded, which increases the chance of finding new and better probes. This assay characterizes compound activity using purified wildtype enzyme instead of mutant enzyme from tissue homogenate. Compound activity differences may be due to the absence of endogenous cofactors found in tissue homogenate as well as inherent differences in enzyme stability and catalytic activity between the N370S and wildtype forms of the protein.
NCGC Assay Protocol Summary: This is a fluorogenic enzyme assay with 4-methylumbelliferyl-beta-D-glucopyranoside as the substrate and purified wildtype glucocerebrosidase as the enzyme preparation. Upon the hydrolysis of this fluorogenic substrate, the resulting product, […] which can be detected by a standard fluorescence plate reader. Data were normalized to the controls for basal activity (without enzyme) and 100% activity (with enzyme). The AC50 values were determined from concentration-response data modeled with the standard Hill equation. Assay buffer: 50 mM citric acid (titrated with potassium phosphate to pH 5.0), 100 mM potassium chloride, 10 mM sodium chloride, 1 mM magnesium chloride, 0.01% Tween-20. 1536-well assay protocol: (1) Add 2 ul/well of glucocerebrosidase enzyme solution (5 nM final) (2) Add 23 nL compounds in DMSO solution. The final titration was 0.5 nM to 58 uM. (3) Add 2 ul of substrate (1 mM final) (4) Incubate at 37C for 40 min. (5) Add 2 ul stop solution (1M NaOH and 1M Glycine mixture, pH 10) (6) Detect the assay plate in a ViewLux plate reader (PerkinElmer) with Ex=365 nm and Em=440nm. Keywords: Glucocerebrosidase, beta-glucosidase, Gaucher Disease, pharmacological chaperone, chaperone therapy, high throughput screening, glucocerebrosidase inhibitor, MLSMR, MLSCN, NIH Roadmap, qHTS and NCGC

Chain of Lysosomal acid glucosylceramidase (Homo sapiens) (P04062 whole entry, looked up): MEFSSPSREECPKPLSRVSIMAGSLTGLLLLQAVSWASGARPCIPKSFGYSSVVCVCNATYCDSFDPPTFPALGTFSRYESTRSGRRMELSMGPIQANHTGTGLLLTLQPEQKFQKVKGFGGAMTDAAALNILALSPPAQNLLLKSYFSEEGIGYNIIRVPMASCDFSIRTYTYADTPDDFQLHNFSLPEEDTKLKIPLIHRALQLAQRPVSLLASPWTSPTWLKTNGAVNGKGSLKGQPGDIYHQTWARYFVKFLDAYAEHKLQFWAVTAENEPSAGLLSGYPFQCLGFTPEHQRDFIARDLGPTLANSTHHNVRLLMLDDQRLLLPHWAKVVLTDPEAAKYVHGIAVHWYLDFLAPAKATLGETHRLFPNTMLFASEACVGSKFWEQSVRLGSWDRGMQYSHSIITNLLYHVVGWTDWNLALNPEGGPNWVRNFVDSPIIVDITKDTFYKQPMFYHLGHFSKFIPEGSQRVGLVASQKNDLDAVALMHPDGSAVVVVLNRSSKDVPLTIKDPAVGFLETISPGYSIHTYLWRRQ

SMILES | Potency
S=C(NCCCc1cnc[nH]1)NCCCN(Cc1ccc(Cl)c(Cl)c1)c1ccc(Br)cn1 | 0.708 µM (active)
Cc1ccc(-c2nc(N3CCN(S(=O)(=O)c4ccc(F)cc4)CC3)c3ccc(Cl)cc3n2)cc1 | inactive
c1csc(-c2nc(NCC3CCCO3)c3ccccc3n2)c1 (centres undefined) | 15.8 µM (active)
COc1ccc(-c2nc(N3CCN(S(=O)(=O)c4ccc(F)cc4)CC3)c3ccccc3n2)cc1 | inactive
OCCNc1nc(-c2cccs2)nc2ccccc12 | 17.8 µM (active)
O=S(=O)(c1ccc(F)cc1)N1CCN(c2nc(-c3ccccc3)nc3cc(Cl)ccc23)CC1 | inactive
O=S(=O)(c1ccccc1)N1CCN(c2nc(-c3ccc(F)cc3)nc3cc(Cl)ccc23)CC1 | inactive
O=S(=O)(c1ccc(Cl)cc1)N1CCN(c2nc(-c3cccs3)nc3ccccc23)CC1 | 2.51 µM (active) and 6.31 µM (active)
O=S(=O)(c1cccc2ccccc12)N1CCN(c2nc(-c3cccs3)nc3ccccc23)CC1 | 14.1 µM (active)
O=S(=O)(c1ccc2c(c1)OCCO2)N1CCN(c2nc(-c3cccs3)nc3ccccc23)CC1 | 2.51 µM (active)
O=S(=O)(c1ccc(Cl)cc1)N1CCN(c2nc(-c3cccc(Br)c3)nc3ccccc23)CC1 | inactive
NS(=O)(=O)c1ccc(S(=O)(=O)N2CCN(c3nc(-c4cccs4)nc4ccccc34)CC2)cc1 | 15.8 µM (active)
O=S(=O)(c1ccccc1Cl)N1CCN(c2nc(-c3cccs3)nc3ccccc23)CC1 | 2.82 µM (active)
O=S(=O)(c1ccc2c(c1)OCCO2)N1CCN(c2nc(-c3ccccc3)nc3ccccc23)CC1 | 12.6 µM (active)
O=S(=O)(c1ccc(Cl)cc1)N1CCN(c2nc(-c3ccc(F)cc3)nc3cc(Cl)ccc23)CC1 | inactive
Cc1cc(C)cc(N(CC(=O)NC2CCCCCC2)S(=O)(=O)c2c(C)[nH]c(=O)[nH]c2=O)c1 | 0.398 µM (active)
Cc1ccc(S(=O)(=O)N2CCN(c3nc(-c4ccc(F)cc4)nc4cc(Cl)ccc34)CC2)cc1 | inactive

SMILES | Potency
O=S(=O)(c1ccc(Cl)cc1)N1CCN(c2nc(Nc3cc(Cl)ccc3O)nc3ccccc23)CC1 | 1.26 µM (active)
O=S(=O)(c1ccc(F)cc1)N1CCN(c2nc(-c3cccc(Br)c3)nc3ccccc23)CC1 | inactive
O=S(=O)(c1cccc(C(F)(F)F)c1)N1CCN(c2nc(-c3cccs3)nc3cc(Cl)ccc23)CC1 | inactive
CC(C)(C)C(=O)OCCNc1nc(-c2ccccc2)nc2ccccc12 | 0.708 µM (active)
O=S(=O)(Cc1ccccc1)N1CCN(c2nc(-c3cccs3)nc3ccccc23)CC1 | 10 µM (active)
Cc1ccc(S(=O)(=O)N2CCN(c3nc(-c4cccs4)nc4ccccc34)CC2)cc1 | 2 µM (active) and 10 µM (active)
O=S(=O)(c1ccc2ccccc2c1)N1CCN(c2nc(-c3cccs3)nc3ccccc23)CC1 | 8.91 µM (active)
COc1ccc(S(=O)(=O)N2CCN(c3nc(-c4cccs4)nc4ccccc34)CC2)cc1 | 14.1 µM (active)
O=C(c1ccc2c(c1)OCCO2)N1CCN(c2nc(-c3cccs3)nc3ccccc23)CC1 | 31.6 µM (active)
O=S(=O)(c1cccs1)N1CCN(c2nc(-c3cccs3)nc3ccccc23)CC1 | 8.91 µM (active)
CC(C)C(C)NC(=O)CSc1nc2scc(-c3ccco3)c2c(=O)n1-c1ccccc1 (centres undefined) | inactive
O=S(=O)(c1ccc(F)cc1)N1CCN(c2nc(-c3cccs3)nc3cc(Cl)ccc23)CC1 | inactive
Cc1ccc(Cl)cc1NC(=O)c1ccccc1OCC(=O)Nc1ccc(Cl)cc1 | inactive
O=S(=O)(c1ccccc1C(F)(F)F)N1CCN(c2nc(-c3cccs3)nc3ccccc23)CC1 | 4.47 µM (active)
COc1cccc(S(=O)(=O)N2CCN(c3nc(-c4cccs4)nc4ccccc34)CC2)c1 | 10 µM (active)
O=S(=O)(c1ccc(F)cc1)N1CCN(c2nc(-c3ccc(F)cc3)nc3cc(Cl)ccc23)CC1 | inactive
O=S(=O)(c1ccc(Cl)cc1)N1CCN(c2nc(-c3ccc(Cl)cc3)nc3ccccc23)CC1 | inactive

Reference: PubChem BioAssay AID2595 (National Center for Advancing Translational Sciences (NCATS), 2010)
